Over roughly 25,000 sequences, “ln(normalized median fluorescence intensity)” has its median near 6.7; the highest 2% begin near 10. What follows is part of a selection rich in the highest values, with near analogues and random picks from the rest.
Each sequence was assayed on PfHDP1 homeodomain (GST-tagged) (assay: gcPBM binding intensity (ln(normalized median fluorescence intensity)); higher = stronger DNA binding).
Summary of the method: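 GST-fused DNA-binding domains of P. falciparum, expressed in E. coli, were applied at about 25 μg on average for 1 h to an Agilent 4 × 180k array of primer-extended double-stranded 36-bp intergenic genomic probes and negative controls. Binding intensity is the highest Masliner-normalised natural-log median intensity across replicate spots of either probe orientation, measured with Alexa488 anti-GST antibody and a 488 nm scan.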
For “ATTTTTTTTTTTTTTTTTTTTGCACCATAAAATAAT [CACACA_negctrl_site1324]”, the “gcPBM binding intensity (ln)” value was 10.1.
For “ATATATATATATATTGCACACATATAAATATATATA [CACACA_site8167]”, the “gcPBM binding intensity (ln)” value was 10.9.
For “TATCCTAACTTTAGATGTACACAAATAAAAAAAAAA [XGTACX_site4491]”, the “gcPBM binding intensity (ln)” value was 6.32.
“ACACATACACATTAGGTGCATATATTTCAATATTAC [GTGCAC_site9423]” was tested, and the “gcPBM binding intensity (ln)” value was 9.83.
With “TTTTTTTATATAGACACAAAAGAAAATTACATATAC [CACACA_negctrl_site235]” the “gcPBM binding intensity (ln)” value was 6.49.
With “AATGTCATGATACATACACACACATACACATACACA [CACACA_site8665]” the “gcPBM binding intensity (ln)” value was 6.98.
With “TTAATATGTTTAACCATTTTACATAAATTGATTTGT [CACACA_negctrl_site1100]” the “gcPBM binding intensity (ln)” value was 6.3.
For “TTATATATATATAATACACACATAATAATATATTTA [CACACA_site3038]”, the “gcPBM binding intensity (ln)” value was 6.67.
In the case of “TGTATATATTTGTGCACACCAAAGTTTGATTTTATT [CACACA_site1860]”, the “gcPBM binding intensity (ln)” value is reported as 11.4.
“TTTATTTTATCATTTGCACACGCACGCCCACATAAA [CACACA_site353]” was tested, and the “gcPBM binding intensity (ln)” value was 10.6.
“TTTTTTTTTTTTAATACACACATATTTATATTTATT [CACACA_site7802]” was tested, and the “gcPBM binding intensity (ln)” value was 6.63.
In the case of “GATGATACACAGGTGTTGCACTTAAATGCAGTTCTT [GTGCAC_site9627]”, the “gcPBM binding intensity (ln)” value is reported as 8.13.
With “TACATATTGCACAAATAAAAAAGAACAAAAAAAAAA [CACACA_negctrl_site1200]” the “gcPBM binding intensity (ln)” value was 10.9.
In the case of “TAAAAATATATACATACATGCATACATATATATGTA [TGCATGCA_site774]”, the “gcPBM binding intensity (ln)” value is reported as 6.47.
With “TTATATATTTTTTGCACACCAAAAAAGAGAATATTC [CACACA_site2730]” the “gcPBM binding intensity (ln)” value was 10.
“ATATATCTATAAAAGGCTTCCCACTTTTTTTGTCAA [TGCATGCA_negctrl_site332]” was tested, and the “gcPBM binding intensity (ln)” value was 6.39.
With “CATTAATAAAAAAAAAGTACAAAAAATATATATATT [XGTACX_site2091]” the “gcPBM binding intensity (ln)” value was 6.88.
“AAAATTTAATATAATGCACACATAAAACAAAAACAA [CACACA_site8071]” was tested, and the “gcPBM binding intensity (ln)” value was 9.14.
“ATATATACATATAAATGTACATAATTATTATGCACA [XGTACX_site1261]” was tested, and the “gcPBM binding intensity (ln)” value was 9.09.
In the case of “CAAGCTATGTATTCTACACACACATACACCCATATA [CACACA_site9133]”, the “gcPBM binding intensity (ln)” value is reported as 7.22.
In the case of “CTTGTCATTTGGCACACACACATGTATAGGTTATTA [CACACA_site5656]”, the “gcPBM binding intensity (ln)” value is reported as 6.72.
With “AAGAAAAGCATAGATGCACACATATATATATATATA [CACACA_site8675]” the “gcPBM binding intensity (ln)” value was 9.35.
With “TATTTTTTCCTTTGTTTTTTAAACTATCTTAACTAA [XGTACX_negctrl_site519]” the “gcPBM binding intensity (ln)” value was 6.37.
With “TATATATATTAAAAACGTACAAAATAAGAATTAATT [XGTACX_site5979]” the “gcPBM binding intensity (ln)” value was 6.8.
In the case of “TAAATATGCTCACAGATGCACTAACACATTTTTATA [GTGCAC_site9997]”, the “gcPBM binding intensity (ln)” value is reported as 10.4.
“TCTTTTCTTTTGTGTGTGCACATATAAGCATGAAAC [GTGCAC_site9910]” was tested, and the “gcPBM binding intensity (ln)” value was 10.4.
“ATGAAAATTTATATTGCACACATAGGGAATAAAAAA [CACACA_site8667]” was tested, and the “gcPBM binding intensity (ln)” value was 10.4.
“TTAACATCAAAATATGCACACAAACAATTAGCGGTA [CACACA_site8801]” was tested, and the “gcPBM binding intensity (ln)” value was 9.76.
For “ATATAATATATGTATACACACATATTATATAATATT [CACACA_site3699]”, the “gcPBM binding intensity (ln)” value was 6.46.
“TATGTACACCCATATACACACCTCTATAATATATAT [CACACA_site4563]” was tested, and the “gcPBM binding intensity (ln)” value was 7.13.
For “ATTATGCACCAACACACACACACACCCCTAAAAAAT [CACACA_site2568]”, the “gcPBM binding intensity (ln)” value was 11.5.
For “AAAGTTTTTATAAAAAAAAAAATAAATACCATATAT [XGTACX_negctrl_site113]”, the “gcPBM binding intensity (ln)” value was 6.5.
For TTTTTTTTTTTTTTGGTGCGATCTTTTAAATGATCC, the “gcPBM binding intensity (ln)” value was 6.48.
In the case of “CACCCGCACGTATTTGCACACATTGCCACGTAATTA [CACACA_site5786]”, the “gcPBM binding intensity (ln)” value is reported as 10.7.
For “TTAAAGCTGACATATACACACATACATAAATTCATA [CACACA_site5377]”, the “gcPBM binding intensity (ln)” value was 6.75.
With “AATATATATATGTGTACACATCCAAAATAGGCATAC [CACACA_site5705]” the “gcPBM binding intensity (ln)” value was 7.59.
In the case of “AAATATAATATATGCACACATACATACATATATATA [CACACA_site104]”, the “gcPBM binding intensity (ln)” value is reported as 10.3.
In the case of “TATTAATTATAAGATGCATGTGCAAAAATATGTTCC [TGCATGCA_site51]”, the “gcPBM binding intensity (ln)” value is reported as 10.2.
For “TATAAAAATAATATTACACACATGTAAAATGGGGGT [CACACA_site9071]”, the “gcPBM binding intensity (ln)” value was 7.03.
With “AAAAATATTTAAAATACACACATATCTATAATATAT [CACACA_site7032]” the “gcPBM binding intensity (ln)” value was 6.36.
“TATAAAGATATAAATGCACACGTATTAAAAAAAAAA [CACACA_site8223]” was tested, and the “gcPBM binding intensity (ln)” value was 8.22.
For “CATACTCTACATAGATGTACTCATTTAAAAAAAAAA [XGTACX_site6945]”, the “gcPBM binding intensity (ln)” value was 6.12.
For “AAAATAAGTAATTACTAATATATAAATTAATAATTA [CACACA_negctrl_site1602]”, the “gcPBM binding intensity (ln)” value was 5.84.
With AATTTTTGTTACAAGATGCACTTAATTTTTCTAAAT the “gcPBM binding intensity (ln)” value was 7.92.
With “AAGTTGAAATAATGTGCACACATTTTTTTTTTTTTT [CACACA_site3368]” the “gcPBM binding intensity (ln)” value was 9.16.
“TTTATTTTTAACAGTGCACACATAACTTAATTATAT [CACACA_site8681]” was tested, and the “gcPBM binding intensity (ln)” value was 9.52.
